This passage reports Potency results from ChEMBL document CHEMBL1201862, “PubChem BioAssay data set” (2004).

Among all 400,000 compounds or so, about 2,100 (0.53%) were called active. Roughly 14% stayed inconclusive and do not appear here. No rule for the calls is given here. Only a selection was taken, and actives are over-represented in it overall.

This experiment deals with Ataxin-2 (Homo sapiens) (UniProt Q99700). The experiment can be described thus: qHTS for Inhibitors of ATXN expression. The format is functional.
Sequence of Ataxin-2 (Homo sapiens) (Q99700 whole entry): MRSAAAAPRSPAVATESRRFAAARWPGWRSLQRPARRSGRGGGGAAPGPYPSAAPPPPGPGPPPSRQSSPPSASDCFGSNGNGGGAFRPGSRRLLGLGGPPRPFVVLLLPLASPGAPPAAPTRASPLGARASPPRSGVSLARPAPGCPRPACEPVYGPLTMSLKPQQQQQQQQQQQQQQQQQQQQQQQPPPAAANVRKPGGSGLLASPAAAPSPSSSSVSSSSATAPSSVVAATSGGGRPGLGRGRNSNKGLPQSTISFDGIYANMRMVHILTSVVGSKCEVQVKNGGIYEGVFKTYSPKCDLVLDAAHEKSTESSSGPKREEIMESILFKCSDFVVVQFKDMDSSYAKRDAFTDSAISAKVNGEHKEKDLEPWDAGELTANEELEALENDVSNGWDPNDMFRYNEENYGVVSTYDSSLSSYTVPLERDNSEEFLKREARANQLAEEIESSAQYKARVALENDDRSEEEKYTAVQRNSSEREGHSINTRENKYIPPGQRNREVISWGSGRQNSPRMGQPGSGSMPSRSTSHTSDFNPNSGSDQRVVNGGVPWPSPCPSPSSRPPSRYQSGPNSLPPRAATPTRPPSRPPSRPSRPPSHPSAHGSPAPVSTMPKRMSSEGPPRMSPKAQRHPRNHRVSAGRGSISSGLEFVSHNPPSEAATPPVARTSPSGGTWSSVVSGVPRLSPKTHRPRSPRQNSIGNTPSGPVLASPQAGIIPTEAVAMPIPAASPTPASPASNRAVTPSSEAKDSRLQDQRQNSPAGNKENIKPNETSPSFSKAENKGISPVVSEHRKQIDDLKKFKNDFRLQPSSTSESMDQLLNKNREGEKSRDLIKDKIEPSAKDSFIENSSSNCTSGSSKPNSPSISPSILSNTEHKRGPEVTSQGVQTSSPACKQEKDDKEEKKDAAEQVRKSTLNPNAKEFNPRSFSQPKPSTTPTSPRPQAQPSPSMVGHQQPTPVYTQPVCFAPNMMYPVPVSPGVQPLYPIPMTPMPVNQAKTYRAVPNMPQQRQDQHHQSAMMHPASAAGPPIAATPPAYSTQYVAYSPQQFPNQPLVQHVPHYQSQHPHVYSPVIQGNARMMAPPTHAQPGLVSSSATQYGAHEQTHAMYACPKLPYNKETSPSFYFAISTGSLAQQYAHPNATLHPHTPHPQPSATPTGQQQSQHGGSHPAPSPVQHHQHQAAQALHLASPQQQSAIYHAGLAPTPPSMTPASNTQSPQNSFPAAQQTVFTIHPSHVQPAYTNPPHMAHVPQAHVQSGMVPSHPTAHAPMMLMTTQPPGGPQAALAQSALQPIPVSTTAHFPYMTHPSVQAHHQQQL
For the compound `CCOC(=O)c1c(C)nc2sc(C(=O)Nc3ccccc3)c(N)c2c1-c1ccc(OC)cc1`, the Potency result is “inactive”. For `Cc1ccc2nc(-c3ccc(NC(=O)c4cccnc4)cc3)oc2c1`, the Potency was 25.1 µM (active). The value for `CNC(=O)/C(C#N)=C/c1c(N2CCN(c3cccc(Cl)c3)CC2)nc2c(C)cccn2c1=O` was “inactive”; that for `COCCNC(=O)c1c(N)n(-c2ccccc2)c2nc3ccccc3nc12` was “inactive”; that for `CCOc1cccc2cc(-c3csc(NC(=O)CCC(=O)NCCN4CCCCC4C)n3)c(=O)oc12` (centres undefined) was “inactive”. In the case of `O=C(NCC1CCCCC1)C1(CC2CC(c3cccc(Br)c3)=NO2)CCNCC1` (centres undefined) it was 35.5 µM (active); in that of `Cc1cccn2c(=O)c3cc(C(=O)NC4CCCC4)c(=N)n(C4CCCC4)c3nc12`, “inactive”; in that of `COc1ccc(Cl)cc1NC(=O)CNC(c1ccccc1)c1ccccc1`, “inactive”.

`COc1ccc(OC)c(NC(=O)c2c(NCc3ccc(OC)c(OC)c3)sc3c2CCC3)c1`: the Potency is 39.8 µM (active).

For the compound `COc1ccc(-c2csc(NC(=O)CCNC(=O)c3ccco3)n2)cc1OC`, the Potency entry was “inactive”. Regarding `CCC1(CC)Nc2ccccc2C(=O)N1c1ccc(OC)cc1`, the Potency result is “inactive”. In the case of `CC(=O)Nc1cccc(-c2csc(Nc3cc(C)ccn3)n2)c1`, the Potency was 25.1 µM (active). The value for `C(=Cc1cnc2ccccc2n1)c1ccc2c(c1)OCO2` was “inactive”; that for `O=C(NC1CCC(O)CC1)c1cc(-c2ccco2)nc2ccccc12` (centres undefined) was “inactive”. The value for `Brc1ccc(C2CC(c3ccccc3)=Nc3ccccc3N2)cc1` (centres undefined) was “inactive”; that for `CC(C)CC1C(=O)N(Cc2cn(CCC3OCCO3)nn2)CCS(=O)(=O)N1Cc1ccc(-c2ccc(F)cc2)cc1` (centres undefined) was 35.5 µM (active); that for `COc1cccc(/C=C2\SC(=S)N(CCCC(=O)N3CCCCC3CCO)C2=O)c1` (centres undefined) was 39.8 µM (active). The value for `COc1cccc(/C=N/NC(=O)c2c(C)nc3ccc(Cl)cn23)c1OC` was “inactive”; that for `COc1ccc(/C=N/NC(=O)c2cccc(C(F)(F)F)c2)cc1` was “inactive”; that for `Cc1cccc(-c2ccc3[nH]c4c(c3c2)CCN2C[C@@H]([C@H](C)O)[C@@H](N(C)C(=O)Nc3ccc(F)cc3)C[C@@H]42)c1` was 25.1 µM (active).

With `CN1C(=O)c2cccc3c(S(=O)(=O)N(C)C)ccc1c23`, the Potency entry is “inactive”.

On to `Cc1ccc(C)c(-n2c(=O)c(C#N)cc3c(=O)n4ccccc4nc32)c1`, for which the Potency result was “inactive”. On to `Cc1ccc(S(=O)(=O)N2CCCc3cc(NS(=O)(=O)c4ccc(F)cc4)ccc32)cc1`, for which the Potency is 39.8 µM (active). Consider `O=S(=O)(O)c1ccc(SCc2ccccc2)nc1`, for which the Potency result is “inactive”. In the case of `CN1CCN(c2ccc(-c3cc(NC=O)c4ncc(-c5ccc(F)c(Cl)c5)n4c3)cc2)CC1` it was “inactive”; in that of `CCOc1ccc2nc(NCCCNC(=O)c3cc(OC)c(OC)c(OC)c3)c(C#N)cc2c1`, “inactive”; in that of `N#Cc1ccccc1S(=O)(=O)N1CCN(C(=O)CCC2CCCC2)CC1`, “inactive”. In the case of `CCOc1nc2cnccc2n(CC(=O)Nc2ccc(C)c(C)c2)c1=O` it was “inactive”; in that of `Cc1cc(C)n2nc(C(=O)OCC(=O)NC3CCS(=O)(=O)C3)nc2n1` (centres undefined), “inactive”. The value for `N#Cc1c(N)n(CCCN2CCOCC2)c2nc3ccccc3nc12` was “inactive”. Consider `CC(C)c1cc(NCc2ccccn2)n2c(nc3ccccc32)c1C#N`, for which the Potency entry was “inactive”. Consider `CN1C=CC(=C[N+](=O)[O-])N(C)C1=O`, for which the Potency was 17.8 µM (active). The value for `Cc1[nH]c2ccccc2c1C(=O)CN1C(=O)NC2(CCCCCC2)C1=O` was “inactive”.

Take `C/C(=N\NC(=O)CC#N)c1cc2ccc(O)cc2oc1=O`: the Potency entry was “inactive”. In the case of `CCOc1cc(/C=C2\CN(C)C/C(=C\c3ccc(O)c(OCC)c3)C2=O)ccc1O` it was 15.8 µM (active); in that of `COc1ccc(C(=O)N[C@H](C(=O)NCCc2ccc3c(c2)OCCO3)C(C)C)cc1`, “inactive”.

With `CCN(CC)c1ccc2cc(C(=O)Nc3ccccn3)c(=O)oc2c1`, the Potency entry is “inactive”. The value for `CCN=c1ccc(Br)cc(C(=O)/C=C/c2ccc(Cl)cc2)c1O` was 31.6 µM (active); that for `O=C(N/N=C/c1cn(CCOc2ccccc2)c2ccccc12)c1ccncc1` was “inactive”; that for `N#Cc1ccc(/C=C\c2[nH]ccc3c4ccccc4nc2-3)cc1` was “inactive”. For the compound `O=C(Cn1ncc(Cl)c(Cl)c1=O)Nc1ccc2c(c1)OCO2`, the Potency was 35.5 µM (active). Take `Cc1csc(N=Nc2ccc(N(C)C)cc2)[n+]1[O-]`: the Potency was 14.1 µM (active).

Regarding `Cc1[nH]c2ccccc2c1/C=C/c1nc2ccccc2c(=O)n1CCO`, the Potency result is “inactive”. Regarding `Clc1ccccc1N1CCN(Cc2ccco2)CC1`, the Potency entry was “inactive”. As for `COc1ccc(NC(=O)CSc2nc3ccc(Nc4nc(N5CCOCC5)nc(N5CCOCC5)n4)cc3s2)cc1`, the Potency was 15.8 µM (active). In the case of `Cc1ccc(NC(=O)COC(=O)c2c[nH]c3ccccc23)cc1C` it was “inactive”; in that of `CCN(CC)c1ccc2ccc(=O)oc2c1`, “inactive”. As to `COc1ccc(C2=NN(c3ccccc3)C(c3cccs3)C2)cc1` (centres undefined), the Potency entry is “inactive”. In the case of `CCOC(=O)C1=Nc2ccccc2C1=[N+]=[N-]`, the Potency was 39.8 µM (active).

Take `O=C(Nc1ccc2nc(-c3ccco3)c(-c3ccco3)nc2c1)NC1CC1`: the Potency entry is “inactive”.

In the case of `O=C1C=C(N2CCCCC2)c2ccccc2C1=O`, the Potency is 18.9 µM (active).

As for `O=C(NCc1nnc(S)n1-c1cccc(C(F)(F)F)c1)c1ccc(S(=O)(=O)N2CCCCC2)cc1`, the Potency entry is “inactive”. For the compound `Cc1ccc(CNC(=O)c2sc3nc(-c4ccc(F)cc4)ccc3c2N)cc1`, the Potency result is “inactive”.

On to `CCOc1cc(CNc2ccc(O)cc2)cc(Br)c1OCc1ccccc1`, for which the Potency was 20 µM (active).

For `O=C1Nc2ccc(S(=O)(=O)NCC3CCCO3)c3cccc1c23` (centres undefined), the Potency entry was “inactive”. For `Cc1ccc(C(=O)Nc2c(C)cc(-c3ccccc3)oc2=O)cc1`, the Potency entry is “inactive”.

For the compound `CCCCCCn1c(=O)n2n(c1=O)[C@@H]1CN(S(=O)(=O)c3ccc(C)cc3)C[C@]1(O)[C@@H](OC(=O)NCc1ccccc1F)C2`, the Potency was 35.5 µM (active). Take `O=C(NCc1ccccc1Cl)C1CCCO1` (centres undefined): the Potency result was “inactive”. The value for `Cc1ccc(S(=O)(=O)N2CCCCC2)cc1C(=O)Nc1ccc(S(=O)(=O)Nc2ncccn2)cc1` was “inactive”.
